# According to PubChem BioAssay (NCATS):
# Inconclusive results are not listed. Entries that show only a call come without a potency. Values without a mark were called inactive. The source made the active and inactive calls. Calls follow the shape of the dose curve; as a rule, active = well fitted curve in the direction sought with a large enough effect; inconclusive = small, poorly fitted or top-dose-only effect, or another doubt; inactive = no such curve, though single readings can be large; an effect the other way counts as inactive or inconclusive.
# Experiments:
# [1] = system: HEK293T; assay: qHTS assay to identify novel small-molecules to repurpose for Merkel cell carcinoma treatment (AID 1296009); details: MCC and control cell lines, CellTiter-Glo viability, 72 h; at 44.8 µM (top of the series) unless noted; also: nearly all actives have a fitted effect of over 60% in size
# Outline: (§1)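 Cells were incubated with compound for 72 hr at 37 degree celsius before CellTiter-Glo addition. Luminescence was normalized with no-cell wells as full cytotoxicity and DMSO as baseline.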
# [2] = system: C33A; assay: Primary qHTS to identify gynecologic anti-cancer compounds using libraries of approved drugs and bioactive compounds (AID 1345084); details: Gynecologic cancer cell panel viability, ATPlite luminescence, 48 h; series mostly up to 57.5 µM; also: nearly all actives have a fitted effect of over 55% in size; also: potency is read from the fitted curve at half-maximal effect
# Outline: (§2)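 Cells, 1,000 per well, were allowed to settle for 16 h at 37 C before compound addition. Five concentrations were tested for 48 h, and viability was read by ATPlite luminescence after 15 min at room temperature.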
# [3] = system: CASKI; assay: as above; details: Gynecologic cancer cell panel viability, ATPlite luminescence, 48 h; series mostly up to 57.5 µM
# Outline: as §2
# [4] = system: Es-2; assay: as above; details: Gynecologic cancer cell panel viability, ATPlite luminescence, 48 h; series mostly up to 57.5 µM
# Outline: as §2
# [5] = system: HeLa; assay: as above; details: Gynecologic cancer cell panel viability, ATPlite luminescence, 48 h; series mostly up to 57.5 µM
# Outline: as §2
# [6] = system: Hek293T; assay: as above; details: Gynecologic cancer cell panel viability, ATPlite luminescence, 48 h, control line for the selectivity index; series mostly up to 57.5 µM
# Outline: as §2
# [7] = system: JEG-3; assay: as above; details: Gynecologic cancer cell panel viability, ATPlite luminescence, 48 h; series mostly up to 57.5 µM
# Outline: as §2
# [8] = system: NIH3T3; assay: qHTS assay to identify novel small-molecules to repurpose for Merkel cell carcinoma treatment (AID 1296009); details: MCC and control cell lines, CellTiter-Glo viability, 72 h; at 44.8 µM (top of the series) unless noted; also: nearly all actives have a fitted effect of over 60% in size
# Outline: as §1
# [9] = system: CAOV3; assay: Primary qHTS to identify gynecologic anti-cancer compounds using libraries of approved drugs and bioactive compounds (AID 1345084); details: Gynecologic cancer cell panel viability, ATPlite luminescence, 48 h; series mostly up to 57.5 µM; also: nearly all actives have a fitted effect of over 55% in size; also: potency is read from the fitted curve at half-maximal effect
# Outline: as §2
compound,measurement,setting,value
C=C(CCO)C(=O)OCC1OCC(OC(=O)C(=C)CCO[C@@H]2O[C@H](COC(=O)C(=C)CCO[C@@H]3O[C@H](CO)[C@@H](O)[C@H](O)[C@H]3O)[C@@H](O)[C@H](O)[C@H]2O)C(O)C1O (stereo not given in full),outcome,[1],inactive [at 17.4 µM]
same,Potency,[2],inactive
same,outcome,[3],inactive
same,Potency,[4],inactive
same,Potency,[5],inactive
same,Potency,[6],inactive
same,Potency,[7],inactive
C#CCCCn1cc(-c2cccc3c2N[C@@H](C)CC(=O)N3)cn1,outcome,[8],inactive
same,Potency,[2],inactive
same,Potency,[9],inactive
same,outcome,[3],inactive
same,Potency,[4],inactive
same,Potency,[5],28.2 µM (active)
same,Potency,[6],inactive
same,Potency,[7],inactive
CC1CC=C2C1CC1(O)C(=O)CC2(C)C1(C)CO (stereo not given),outcome,[8],inactive
same,Potency,[2],inactive
same,Potency,[9],inactive
same,outcome,[3],inactive
same,Potency,[4],inactive
same,Potency,[5],inactive
same,Potency,[6],inactive
same,Potency,[7],inactive
CC1=CC23[C@H](C=C(C(=O)O)[C@@H]2COC(=O)[C@]3(O)CO)[C@@H]1C (stereo not given in full),outcome,[8],inactive
same,Potency,[2],inactive
same,Potency,[9],inactive
same,outcome,[3],inactive
same,Potency,[4],inactive
same,Potency,[5],inactive
same,Potency,[6],inactive
same,Potency,[7],inactive
CC(=O)O[C@@H]1[C@H](OC(C)=O)C[C@@]2(C)C(CC[C@@H](C)[C@]23Cc2c(O)cc4c(c2O3)CN([C@@H](CCC(=O)O)C(=O)O)C4=O)C1(C)C (stereo not given in full),outcome,[8],inactive [at 17.4 µM]
same,Potency,[2],inactive
same,Potency,[9],inactive
same,outcome,[3],inactive
same,Potency,[4],inactive
same,Potency,[5],inactive
same,Potency,[6],inactive
same,Potency,[7],inactive
CC1=COC(OC2OC(CO)C(O)C(O)C2O)C2C(CO)CC(OC(=O)/C=C/c3ccc(O)cc3)C12 (stereo not given),outcome,[8],inactive [at 17.4 µM]
same,Potency,[2],inactive
same,Potency,[9],inactive
same,outcome,[3],inactive
same,Potency,[4],inactive
same,Potency,[5],inactive
same,Potency,[6],inactive
same,Potency,[7],inactive
COc1cc(C[C@@]2(O)CO[C@@H](c3ccc(O[C@@H]4O[C@H](CO)[C@@H](O)[C@H](O)[C@H]4O)c(OC)c3)[C@H]2CO)ccc1O,outcome,[8],inactive [at 17.4 µM]
same,Potency,[2],inactive
same,Potency,[9],inactive
same,outcome,[3],inactive
same,Potency,[4],inactive
same,Potency,[5],inactive
same,Potency,[6],inactive
same,Potency,[7],inactive
CC1(CO)CCCC2(C)C3COC(=O)C3=CC(O)C12 (stereo not given),outcome,[8],inactive
same,Potency,[2],inactive
same,Potency,[9],inactive
same,outcome,[3],inactive
same,Potency,[4],inactive
same,Potency,[5],inactive
same,Potency,[6],inactive
same,Potency,[7],inactive
Cn1cc(Nc2cnccc2C(=O)O)c2cccnc21,outcome,[8],inactive
same,Potency,[2],inactive
same,Potency,[9],inactive
same,outcome,[3],inactive
same,Potency,[4],inactive
same,Potency,[5],inactive
same,Potency,[6],inactive
same,Potency,[7],inactive
CC1OC(OC2C(OC3C(O[C@H]4CC[C@@]5(C)C(CC[C@]6(C)C5CC=C5C7CC(C)(C)CC(O)[C@]7(C)CC[C@]56C)C4(C)C)OC(C(=O)O)C(O)C3O)OCC(O)C2O)C(O)C(O)C1O (stereo not given in full),outcome,[8],inactive [at 9.27 µM]
same,"activity change, negative = cytotoxicity",[2],14% [at 11.6 µM]
same,"activity change, negative = cytotoxicity",[9],4.78% [at 11.6 µM]
same,"activity change, negative = cytotoxicity",[3],-6.68% [at 11.6 µM]
same,"activity change, negative = cytotoxicity",[4],1.85% [at 11.6 µM]
same,"activity change, negative = cytotoxicity",[5],7.99% [at 11.6 µM]
same,"activity change, negative = cytotoxicity",[6],-2.65% [at 11.6 µM]
same,"activity change, negative = cytotoxicity",[7],6.46% [at 11.6 µM]
C=C1CC[C@@]2(OC1)O[C@H]1CC3C4CC=C5C[C@@H](O[C@@H]6O[C@@H](C)[C@H](O)[C@@H](O)[C@H]6O)C[C@@H](O[C@@H]6O[C@H](C)[C@H](O)[C@H](O)[C@H]6O[C@@H]6O[C@@H](C)[C@H](O)[C@@H](O)[C@H]6O)[C@]5(C)C4CC[C@]3(C)[C@H]1[C@@H]2C (stereo not given in full),outcome,[8],inactive [at 9.27 µM]
same,"activity change, negative = cytotoxicity",[2],1.56% [at 11.6 µM]
same,"activity change, negative = cytotoxicity",[9],10.5% [at 11.6 µM]
same,"activity change, negative = cytotoxicity",[3],-15.2% [at 11.6 µM]
same,"activity change, negative = cytotoxicity",[4],20.8% [at 11.6 µM]
same,"activity change, negative = cytotoxicity",[5],18.7% [at 11.6 µM]
same,"activity change, negative = cytotoxicity",[6],5.62% [at 11.6 µM]
same,"activity change, negative = cytotoxicity",[7],-4.67% [at 11.6 µM]
CO[C@@H]1[C@]2(O)C(=O)N3/C=C\C(C)(C)c4[nH]c5ccccc5c4/C=C\3C(=O)N2[C@]23[C@H](CO)C(C)(C)N2c2ccccc2[C@]13O,outcome,[8],inactive [at 17.4 µM]
same,Potency,[2],inactive
same,Potency,[9],inactive
same,outcome,[3],inactive
same,Potency,[4],inactive
same,Potency,[5],inactive
same,Potency,[6],inactive
same,Potency,[7],inactive
C=C(C(=O)O)C1CC(O)C2(C)CCCC(C)(O)C2C1 (stereo not given),outcome,[8],inactive
same,Potency,[2],inactive
same,Potency,[9],inactive
same,outcome,[3],inactive
same,Potency,[4],inactive
same,Potency,[5],inactive
same,Potency,[6],inactive
same,Potency,[7],inactive
CC1=CCC[C@@H]2[C@](CCc3ccoc3)(C(=O)O)[C@H](C)CC[C@@]12C,outcome,[8],inactive
same,Potency,[2],inactive
same,Potency,[9],inactive
same,outcome,[3],inactive
same,Potency,[4],inactive
same,Potency,[5],inactive
same,Potency,[6],inactive
same,Potency,[7],inactive
C[C@@H]1C[C@H]2OC(=O)[C@@]3(C)CCC[C@](C)(C23)[C@@]1(O)CCC1=CC(=O)OC1O (stereo not given in full),outcome,[8],inactive
same,Potency,[2],inactive
same,Potency,[9],inactive
same,outcome,[3],inactive
same,Potency,[4],inactive
same,Potency,[5],inactive
same,Potency,[6],inactive
same,Potency,[7],inactive
H-DPPDPDRFYGMM-NH2,outcome,[8],inactive [at 17.4 µM]
same,Potency,[2],inactive
same,Potency,[9],inactive
same,outcome,[3],inactive
same,Potency,[4],inactive
same,Potency,[5],inactive
same,Potency,[6],inactive
same,Potency,[7],inactive
CC/C=C/C(O)C(O)C1=C(C)C(=O)C2(O1)C(=O)NC(OC)(C(=O)c1ccccc1)C2O (stereo not given),outcome,[8],inactive [at 17.4 µM]
same,Potency,[2],inactive
same,Potency,[9],inactive
same,outcome,[3],inactive
same,Potency,[4],inactive
same,Potency,[5],inactive
same,Potency,[6],inactive
same,Potency,[7],inactive
